From PubChem BioAssay AID1159580 (chemical genetic matrix, 2015)
Several values for one entry are separate records, joined by “and”; a condition that tells them apart may be missing. Identical values can stand only once. The whole screen tested about 5,500 compounds, of which about 2,000 (36%) were called active. Inconclusive results (about 18%) are left out. Rule as the data show it: active = normalized growth mostly below about 0.91 (no sharp cut-off); inconclusive = no clear call, values can overlap the other calls; inactive = mostly above about 0.92. This is one part of the list.

Experiment: chemical genetic growth profiling, strain panel (AID 1159580);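 also: tested at 20 µM; growth read once vehicle control cultures reached saturation at 30 °C; 1 = growth at the plate median or of vehicle wells; lower values mean less growth of the strain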
Details: S. cerevisiae deletion strains, growth OD

Measured: normalized growth

Cc1c(N(C)C)c(=O)n(-c2ccccc2)n1C
inactive: locus YAL013W, strain DEP1, hits give low values 0.994 | locus YAL021C, strain ccr4, hits give low values 0.981 | locus YAL026C, strain drs2, hits give low values 0.977 | locus YAL030W, strain snc1, hits give low values 0.982 | locus YBL061C, strain skt5, hits give low values 1 | locus YBR009C, strain hhf1, hits give low values 0.976 | locus YBR021W, strain FUR4, hits give low values 1.01 | locus YBR023C, strain chs3, hits give low values 0.983 | locus YBR171W, strain sec66, hits give low values 0.987 | locus YBR229C, strain ROT2, hits give low values 0.978 | locus YBR231C, strain swc5, hits give low values 0.99 | locus YBR279W, strain paf1, hits give low values 0.996 | locus YCL011C, strain gbp2, hits give low values 1.01 | locus YCL016C, strain dcc1, hits give low values 0.993 | locus YCL029C, strain bik1, hits give low values 0.972 | locus YCL061C, strain MRC1, hits give low values 0.979 | locus YCL069W, strain vba3, hits give low values 1 | locus YCR088W, strain abp1, hits give low values 1 | locus YDL005C, strain med2, hits give low values 0.96 | locus YDL035C, strain GPR1, hits give low values 0.995 | locus YDL040C, strain nat1, hits give low values 0.991 | locus YDL074C, strain BRE1, hits give low values 0.984 | locus YDL101C, strain DUN1, hits give low values 0.983 | locus YDL134C, strain PPH21, hits give low values 0.997 | locus YDL185W, strain tfp1, hits give low values 0.962 | locus YDL192W, strain arf1, hits give low values 0.98 | locus YDR001C, strain nth1, hits give low values 0.994 | locus YDR069C, strain doa4, hits give low values 0.971 | locus YDR101C, strain arx1, hits give low values 0.99 | locus YDR137W, strain rgp1, hits give low values 0.986 | locus YDR150W, strain NUM1, hits give low values 0.993 | locus YDR159W, strain sac3, hits give low values 0.948 | locus YDR162C, strain NBP2, hits give low values 0.993 | locus YDR195W, strain ref2 0.934 | locus YDR297W, strain sur2, hits give low values 1 | locus YDR318W, strain mcm21, hits give low values 0.989 | locus YDR334W, strain swr1, hits give low values 0.987 | locus YDR335W, strain msn5, hits give low values 0.993 | locus YDR388W, hits give low values 0.998 | locus YDR392W, strain spt3, hits give low values 1 | locus YDR502C, strain sam2, hits give low values 0.999 | locus YEL003W, strain gim4, hits give low values 0.997 | locus YEL037C, strain rad23, hits give low values 0.998 | locus YEL061C, strain CIN8 (second series), hits give low values 1.01 | locus YEL061C, strain CIN8, hits give low values 0.996 | locus YER015W, strain faa2, hits give low values 0.995 | locus YER016W, strain bim1, hits give low values 0.999 | locus YER110C, hits give low values 0.981 | locus YER111C, strain swi4, hits give low values 0.983 | locus YER155C, strain BEM2 (second series), hits give low values 0.989 | locus YER155C, strain BEM2, hits give low values 0.995 | locus YER167W, strain BCK2, hits give low values 0.99 | locus YFR010W, strain ubp6, hits give low values 0.986 | locus YGL078C, strain dbp3, hits give low values 0.997 | locus YGL086W, strain mad1, hits give low values 1 | locus YGL167C, strain pmr1, hits give low values 0.982 | locus YGL173C, strain kem1, hits give low values 0.96 | locus YGL227W, strain vid30, hits give low values 0.984 | locus YGL240W, strain doc1, hits give low values 0.972 | locus YGL248W, strain PDE1, hits give low values 0.998 | locus YGL253W, strain hxk2, hits give low values 1.02 | locus YGR078C, strain PAC10, hits give low values 0.985 | locus YGR135W, strain pre9, hits give low values 0.991 | locus YGR229C, strain SMI1, hits give low values 0.992 | locus YGR252W, strain gcn5, hits give low values 1.1 | locus YHR013C, strain ard1, hits give low values 0.964 | locus YHR027C, strain rpn1, hits give low values 0.996 | locus YHR030C, strain SLT2, hits give low values 0.976 and 1.04 | locus YHR079C, strain IRE1 (second series), hits give low values 0.99 | locus YHR079C, strain IRE1, hits give low values 1.01 | locus YHR094C, strain hxt1, hits give low values 0.978 | locus YHR129C, strain ARP1, hits give low values 0.993 | locus YHR142W, strain chs7, hits give low values 1.02 | locus YHR200W, strain rpn10, hits give low values 0.999 | locus YIL066C, strain RNR3, hits give low values 0.992 | locus YIL073C, strain SPO22, hits give low values 0.923 | locus YIL125W, strain kgd1, hits give low values 0.99 | locus YIR030C, strain dcg1, hits give low values 0.99 | locus YJL092W, strain hpr5, hits give low values 1 | locus YJL095W, strain BCK1 (second series), hits give low values 0.997 | locus YJL095W, strain BCK1, hits give low values 0.966 and 1.04 | locus YJL115W, strain asf1, hits give low values 0.995 | locus YJL129C, strain trk1, hits give low values 0.983 | locus YJL134W, strain LCB3, hits give low values 0.997 | locus YJL154C, strain vps35, hits give low values 0.987 | locus YJL166W, strain qcr8, hits give low values 0.982 | locus YJL168C, strain set2, hits give low values 0.99 | locus YJL187C, strain SWE1 (second series), hits give low values 0.975 | locus YJR043C, strain POL32, hits give low values 0.986 | locus YJR066W, strain TOR1, hits give low values 0.972 | locus YJR075W, strain HOC1, hits give low values 0.997
